INS promoter inh: TRM-6 insulin promoter activity inhibition. TRM-6 cells (human fetal islet line), insulin promoter-eGFP reporter, imaging; reporter expression induced with tamoxifen. inhibition, % at 2 µM. 130,000 compounds, 0.9% hits;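 active means inhibition above the mean plus 3 SD, with well images judged a real hit on visual review, cut at about 60% in these data, passing the limit was not always enough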
Ins promoter up: MIN6 insulin promoter up-regulation; MIN6 insulin promoter-GFP reporter, high-content imaging; hits give high values; 190,000 compounds, 0.3% hits; z-score at 5 µM;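 active means z-score above 3 at 5 µM with at least 500 cells counted in the well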
WT yeast gro inh: growth inhibition of WT yeast, mitochondrial fusion screen; 190,000 compounds, 2.1% hits; mitochondrial fusion phenotypic screen, WT strain; inhibition, % at 10 µM; in the data active means inhibition above about 58%; tested in S. cerevisiae
Lmaj promast: Leishmania major promastigote growth inhibition. Leishmania major promastigotes, resazurin fluorescence viability. inhibition, % at 10 µM. 200,000 compounds, 9% hits. AID 1063; in the data active means inhibition above about 50%;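 further: promastigotes grown with compound for 44 hours at 28 °C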
ROMK primary: modulates human ROMK potassium channel activity | P48048 | Tet-inducible ROMK, thallium flux fluorescence; actives lie on both sides | B-score at 10 µM | 130,000 compounds, 2% hits | AID 1918;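 active means signal ratio slope over the read window, or its plate-corrected B-score, at least 3 SD from the plate mean, either direction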;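 further: B-score of the F/F0 ratio slope over 7 to 12 s after thallium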
Target sequence (P48048 whole entry, looked up): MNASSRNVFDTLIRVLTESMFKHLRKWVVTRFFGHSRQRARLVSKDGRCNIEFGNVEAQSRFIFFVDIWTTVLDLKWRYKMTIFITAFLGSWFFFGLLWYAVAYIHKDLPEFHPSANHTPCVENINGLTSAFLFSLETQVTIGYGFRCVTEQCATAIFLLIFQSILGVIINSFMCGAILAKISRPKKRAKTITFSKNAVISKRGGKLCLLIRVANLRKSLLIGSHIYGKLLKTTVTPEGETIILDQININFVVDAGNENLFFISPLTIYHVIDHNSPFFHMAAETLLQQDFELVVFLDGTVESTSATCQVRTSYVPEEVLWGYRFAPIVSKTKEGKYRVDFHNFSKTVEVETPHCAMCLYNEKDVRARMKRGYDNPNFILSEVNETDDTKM
Cl transport mod: modulators of human KCC2 chloride dependent transport; KCC2 cells, thallium flux FluoZin-2 fluorescence; B-score of Tl+ flux slope (higher = more flux/activation; lower = inhibition) at 10 µM; 190,000 compounds, 2.2% hits;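 active means thallium flux slope and its plate-corrected score both differing from the plate sample mean at a set confidence after two filtering rounds, in either direction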;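 further: slope of fluorescence scaled to starting intensity during 10 to 20 s after thallium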
ROMK retest: human ROMK channel modulation, retest confirmation; shares compounds with ROMK primary; normalized thallium flux (F/F0 slope) at 10 µM; 3,000 compounds, 54% hits; AID 1917; ROMK thallium flux, fluorescence ratio; hits give low values;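 active means Flux at 10 µM at least 3 SD below or above vehicle control mean in one or both replicates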
Active calls of the source: *; . = no result shown. Shown are actives, neighbours in structure and some others; about 12% of the full set was active somewhere.

SMILES	INS promoter inh	Ins promoter up	WT yeast gro inh	Lmaj promast	ROMK primary	Cl transport mod	ROMK retest
COc1cccc(N(C(=O)c2ccco2)C(C(=O)NC2CCCC2)c2cccnc2)c1 (stereo not given)	.	0.9	3	-2	.	.	.
O=C(Cc1cccc2ccccc12)N/N=C/c1ccncc1	.	0.45	-5	-2	-6.6*	0.9	0.08
O=C(/C=C/c1ccccc1Cl)c1cccnc1	-22	0.89	19	98*	-7.4*	-0.37	0.044*
O=C(CCCC(=O)N1CCN(c2ccc([N+](=O)[O-])cc2)CC1)c1ccccc1	28	0.12	11	86*	-3.2*	-1.5	0.058*
CC(C)(C)c1ccc(Oc2ccc(NC(=O)CCCC(=O)O)cn2)cc1	.	.	.	.	.	1.8	.
Cc1cc(N2CCN(c3ccc([N+](=O)[O-])c4cccnc34)CC2)c2ccccc2n1	-138	0.24	-1	7	-2.6*	-0.39	0.062*
